# This is a sample that favours compounds with a hit; in the whole collection about 3.4% have one here.
# VDR inh: vitamin D3 receptor (human) inhibition. P11473. VDR-SRC2-3 peptide fluorescence polarization, 2 h. Potency, µM, for inactives: max response, negative = inhibition, hits mostly inhibitors. actives 0.93% (n = 400,000). AID 504847; note: % is set by controls: 0 for no effect and ±100 for the full control effect
#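 After 23 nl compound addition and a short centrifugation, plates sat for 2 hours at ambient temperature; polarization of fluorescence then indicated loss of VDR binding to peptide SRC2-3.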
# GLS inh: inhibitors of human glutaminase (GLS); GLS enzymatic activity, qHTS titration; Potency, µM (highest dose often 45.5 µM), without a hit: at the highest dose activity change, negative = inhibition, hits mostly inhibitors; actives 0.21% (n = 410,000); note: % is set by controls: 0 for no effect and ±100 for the full control effect
# Target sequence (O94925 whole entry, looked up): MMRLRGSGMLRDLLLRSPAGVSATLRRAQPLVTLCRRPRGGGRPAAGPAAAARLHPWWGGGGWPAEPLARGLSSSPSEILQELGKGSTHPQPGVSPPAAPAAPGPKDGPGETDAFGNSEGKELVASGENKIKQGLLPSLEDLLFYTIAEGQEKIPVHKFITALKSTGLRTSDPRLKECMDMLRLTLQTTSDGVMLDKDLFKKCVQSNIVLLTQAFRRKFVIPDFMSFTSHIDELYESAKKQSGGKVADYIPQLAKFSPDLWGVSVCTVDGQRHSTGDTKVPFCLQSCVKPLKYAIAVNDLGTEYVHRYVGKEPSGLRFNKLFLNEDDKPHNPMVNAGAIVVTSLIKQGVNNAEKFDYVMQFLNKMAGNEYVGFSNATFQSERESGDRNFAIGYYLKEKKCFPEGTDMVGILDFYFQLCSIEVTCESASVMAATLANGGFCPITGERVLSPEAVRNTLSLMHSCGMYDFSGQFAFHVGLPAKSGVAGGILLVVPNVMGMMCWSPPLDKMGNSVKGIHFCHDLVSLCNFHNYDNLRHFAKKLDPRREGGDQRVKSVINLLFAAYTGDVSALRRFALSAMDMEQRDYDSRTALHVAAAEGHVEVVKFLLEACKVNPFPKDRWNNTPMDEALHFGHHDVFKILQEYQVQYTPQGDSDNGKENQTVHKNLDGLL
#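 Enzyme dispensed in phosphate buffer (45 mM, pH 8.2, 0.02% Tween-20), compounds pinned in, then 1 mM L-glutamine solution and the glutamate oxidase–HRP–Amplex Red mix added; fluorescence read immediately and again after 30 min at room temperature.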
# KAT2A inh: GCN5L2 (KAT2A) acetyltransferase inhibition; GCN5L2 HAT assay, ThioGlo1 CoA-SH fluorescence; actives 0.21% (n = 390,000); Potency, µM (titrated, usually from 58.9 µM), without a hit: top-dose activity change, negative = inhibition, actives largely listed as inhibitors; Q92830; note: % is set by controls: 0 for no effect and ±100 for the full control effect
#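 qHTS, 1536-well. 20nM enzyme, pH 7.5 HEPES/EDTA/Tween-20 buffer; 15 min compound preinc., RT. Start: 75uM H3(1-25), 70uM AcCoA, 50uM ThioGlo1. Read Ex340/Em540 at t=0 (autofluorescence flag) and t=20 min.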
# PKM2 activator: PKM2 (human) enzyme activation. Potency, µM (doses to about 57.5 µM), without a hit: at the top dose activation, actives largely listed as activators. purified PKM2, Kinase-Glo ATP luminescence, activation; response scale: 0% is enzyme alone, no compound. P14618. actives 0.34% (n = 260,000); note: % is set by controls: 0 for no effect and ±100 for the full control effect; nearly all actives have a fitted effect of over 55% in size
#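 Purified hPK-M2 (>95%) run at intermediate activity with 0.1 mM ADP and 0.5 mM PEP in 50 mM imidazole pH 7.2, KCl, MgCl2; 1 h room temperature. ATP formed read by Kinase-Glo luminescence; normalized to uninhibited and no-enzyme controls.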
# PLK1 PBD block: inhibitors of human PLK1 polo-box domain binding | P53350 | Plk1 PBD binding of FITC phosphopeptide, fluorescence polarization | Potency, µM, for inactives: max response, negative = inhibition, actives largely listed as inhibitors | actives 2.8% (n = 360,000) | AID 720504; note: series mostly up to about 57 µM; % is set by controls: 0 for no effect and ±100 for the full control effect; nearly all actives have a fitted effect of over 65% in size
# Mito fusion act: mitochondrial division inhibition or fusion activation; Potency, µM (highest dose often 46.1 µM), without a hit: at the top dose growth rescue (activation), most hits filed as activators; S. cerevisiae fusion-defective mutant growth rescue, CellTiterGlo 48 h; actives 0.23% (n = 320,000); AID 485298; note: % of control where 0% means no effect; nearly all actives have a fitted effect of over 45% in size
#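 Read-out: ATP-based luminescence (CellTiterGlo, 10 min ambient) reporting growth of fusion-defective ts yeast after 48 hours at 37C on glycerol/ethanol YPEG medium in the presence of compound.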
# * = called active by the depositor; ? = inconclusive; · = no result given; [ ] = another dose, or the depositor's remark. Calls come from the whole dose curve; as a rule, active = well fitted curve in the direction sought with a large enough effect; inconclusive = small, poorly fitted or top-dose-only effect, or another doubt; inactive = no such curve, though single readings can be large; an effect the other way counts as inactive or inconclusive. Potency is the fitted concentration of half-maximal effect.
SMILES,VDR inh,GLS inh,KAT2A inh,PKM2 activator,PLK1 PBD block,Mito fusion act
Cc1ccc2c(c1)/C(=C/c1ccccc1)C(=O)N2,?,-10%,-19%,·,-16%,-6%
CC(C(=O)Nc1ccc(C(N)=O)cc1)N1C(=O)c2ccccc2S1(=O)=O (stereo not given),-11%,5%,-1%,·,-4%,6%
COc1cc(C(c2c(C)[nH][nH]c2=O)c2c(C)[nH][nH]c2=O)cc([N+](=O)[O-])c1O,-15%,?,-3%,-5%,27µM*,-10%
COc1ccc(OCCn2cc(/C=N/NC(=O)c3ccncc3)c3ccccc32)cc1,-5%,12%,-5%,-4%,4%,10%
COc1ccc(-n2nnnc2S(=O)(=O)Cc2ccc(C(=O)O)cc2)cc1,?,0%,-15%,-20%,30µM*,-1%
COc1ccc(N2C3=C(C(=O)CC(C)(C)C3)C(c3ccccc3OC)C3=C2CC(C)(C)CC3=O)cc1,-13%,-2%,2%,2%,-1%,1%
CCn1c(SCC(=O)N(C)CC(=O)Nc2ccc(F)c(F)c2F)nnc1-c1ccco1,3%,2%,0%,-5%,1%,1%
FC(F)Oc1ccc(-c2csc(NNC3=NCCCCC3)n2)cc1,?,?,-4%,-3%,3.8µM*,18%
O=C(Nc1ccccc1)C1=C(O)CC(c2ccc(Cl)cc2)N2CCN=C12 (stereo not given),-26%,-1%,-11%,18µM*,7%,?
CCC(=O)/C=C1/Sc2ccc(OC)cc2N1CC,0%,9%,-11%,-3%,?,-4%
COc1ccc(NS(=O)(=O)c2ccc3oc(SC)nc3c2)cc1,0%,18%,-7%,·,21µM*,10%
Cc1csc(SCc2nnc(-c3ccccc3Br)o2)n1,18%,3%,0%,-1%,-15%,1%
O=C(NCc1ccccc1)C(C1CC1)n1c(-c2cccs2)nc2ccccc21 (stereo not given),·,·,·,·,2%,·
COc1cc(/C=N/Nc2ccc(F)cc2F)cc(OC)c1O,-23%,19%,-5%,24%,27µM*,10%
Cc1cc(/C=C2\C(=N)N3N=C(c4ccco4)SC3=NC2=O)c(C)n1Cc1ccccc1,6%,0%,?,-3%,27µM*,8%
S=C(Cc1cccnc1)N1CCOCC1,?,-2%,-10%,0%,24µM*,0%
Cc1ccc(C(=O)NC(C)c2ccc3c(c2)OCO3)s1 (stereo not given),?,?,-2%,-1%,12µM*,2%
CN(C)C(=O)c1ccc(-c2cncnc2-n2ccnc2)cc1,?,·,-20%,·,·,·
Nc1ccc(Br)c2c1C(=O)c1ccccc1C2=O,-8%,-2%,?,1%,-27%,4%
Brc1ccc(-c2csc(NNC3=NCCCCC3)n2)cc1,?,-2%,?,5%,?,-11%
Oc1ccc2ccccc2c1/C=N/c1nc2c(s1)CCCC2,4%,-5%,-2%,13%,13µM*,4%
CN(C)c1ccc(-c2cc(N(C)Cc3ccco3)ncn2)cc1,?,·,-15%,·,·,·
CCOC(=O)Cc1csc(SCC(=O)NC2CCCC2)n1,9%,71%,-3%,·,-9%,9%
COc1ccc(-n2c(C)cc(C(=O)CSc3ccc(NC(C)=O)cc3)c2C)cc1,5%,9%,-13%,-7%,?,16µM*
CC(=O)Oc1ccc(/C=C2\N=C(C3CCCCC3)OC2=O)cc1,79µM*,-33%,-5%,-3%,-19%,-1%
SMILES,VDR inh,GLS inh,KAT2A inh,PKM2 activator,PLK1 PBD block,Mito fusion act
O=C(NCCCCc1ccccc1)c1cccc(NC(=O)C2CC2)c1,79µM*,-4%,·,·,19µM*,·
O=C(NCc1ccc(Cl)cc1)C1CCN(c2nn3cc(-c4ccc(F)cc4)nc3s2)CC1,-5%,0%,-1%,·,·,·
CCOc1ccc(OCC)c(NC(=O)c2nnn(CC(=O)Nc3cc(Cl)ccc3OC)c2N)c1,1%,-1%,0%,·,·,·
CC(C)c1ccc(CN2C(=O)NC3(CCCCCC3)C2=O)cc1,-17%,-3%,-7%,1%,27µM*,0%
CCc1nnc(NS(=O)(=O)c2ccc(NC(=S)NC(=O)/C=C/c3ccc(C(C)C)cc3)cc2)s1,-9%,20%,-27%,1%,21µM*,-2%
CC1NC(=O)c2cccnc2-n2c1nc1ccccc1c2=O (stereo not given),·,-3%,·,·,-4%,·
O=C1NC(=O)C(=Cc2ccccc2[N+](=O)[O-])S1,?,-3%,·,·,13µM*,·
O=S(=O)(NCc1ccccc1)c1ccc(Cl)cc1,-6%,0%,?,-3%,-14%,1%
Cc1ccc(S(=O)(=O)N2CCN(c3nc(C)nc4sc(C)c(C)c34)CC2)cc1,·,·,-2%,-5%,·,-6%
COC(=O)c1sc(NC(=S)NNC(=O)c2c(Br)c(C)nn2C)c(C(=O)OC)c1C,1%,-2%,?,-4%,27µM*,1%
CCOC(=O)c1c(/N=C/N(C)C)sc(/C=N/Nc2ccccc2)c1-c1ccccc1,-20%,24%,?,5%,24µM*,8%
O=[N+]([O-])c1ccc(C[n+]2cccc3ccc4cccnc4c32)cc1,79µM*,?,-1%,-13%,9.5µM*,-3%
CCOc1ccc(NC(=O)Nc2cc(-c3ccccc3)sc2C(=O)OC)cc1,-22%,6%,?,23%,-11%,?
CCCCCCCC#Cc1ccccc1/C=N/S(=O)c1ccc(C)cc1 (stereo not given),?,?,?,14%,15µM*,0%
CCCCCCC=C1CCC(CN2CCCC2)C1=O (stereo not given),·,2%,·,·,3.4µM*,·
CS(=O)(=O)c1ccc(C(=O)OCC(=O)NCC2CCCO2)cc1[N+](=O)[O-] (stereo not given),-4%,·,·,·,·,·
COC(=O)c1ccccc1NC(=O)c1sc(=S)n(C)c1N,6%,-13%,-6%,-11%,6µM*,20%
Cc1ccc(-c2cc(C(F)F)n3ncc(C(=O)N4CCCc5ccccc54)c3n2)cc1,-3%,-4%,-9%,-1%,1%,0%
COc1cc2c(cc1OC)n(CC(=O)NC1CCCCCC1)n1c(C)cc(=O)nc21,-8%,10%,0%,·,27µM*,2%
COc1cc(/C=C(\C#N)C(=O)NCc2ccccc2)ccc1OCc1ccc(C(=O)O)cc1,?,7%,-13%,2%,19µM*,0%
COc1ccc(CCNc2nc(C)c(C(C)=O)s2)cc1OC,40µM*,-8%,?,-21%,4.7µM*,-4%
Cc1ccc(NC(=O)CSc2ccc(C(N)=O)cc2[N+](=O)[O-])cc1C,22µM*,?,-4%,-4%,3µM*,1%
COC(=O)c1nnc(C(=O)N(C)Cc2ccccc2)c2[nH]c3ccccc3c12,-7%,·,·,·,·,·
